# A number with no mark means an inactive call. Inconclusive results are not listed. A call without a number means that no potency is given here. Active and inactive are the calls of the source. Unless noted, the call rests on the fitted dose curve; in most records, active means well fitted curve in the direction sought with a large enough effect; inconclusive means small, poorly fitted or top-dose-only effect, or another doubt; inactive means no such curve, though single readings can be large; an effect the other way counts as inactive or inconclusive.
# Columns and labels:
# [1] = target: Cytochrome P450 1A2 (Homo sapiens) (UniProt P05177); assay: p450-cyp1a2 (AID 410; calls by dose curve; further: potency means the concentration at half of the fitted maximal effect)
# Cytochrome P450 1A2 (Homo sapiens), sequence (P05177 whole entry, looked up): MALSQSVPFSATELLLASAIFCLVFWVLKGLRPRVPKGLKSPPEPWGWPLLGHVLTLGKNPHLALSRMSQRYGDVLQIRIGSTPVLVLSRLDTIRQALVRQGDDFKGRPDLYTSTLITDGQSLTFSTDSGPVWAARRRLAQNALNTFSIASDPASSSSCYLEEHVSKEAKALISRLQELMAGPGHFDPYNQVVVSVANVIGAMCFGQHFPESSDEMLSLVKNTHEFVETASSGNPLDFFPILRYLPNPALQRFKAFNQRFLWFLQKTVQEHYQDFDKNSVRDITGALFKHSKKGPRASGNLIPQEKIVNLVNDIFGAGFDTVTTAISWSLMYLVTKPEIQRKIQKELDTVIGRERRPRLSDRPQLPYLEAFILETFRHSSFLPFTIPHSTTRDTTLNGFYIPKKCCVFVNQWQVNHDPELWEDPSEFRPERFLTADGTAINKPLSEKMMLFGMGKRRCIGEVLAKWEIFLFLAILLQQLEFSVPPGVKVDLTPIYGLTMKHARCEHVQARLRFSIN
# Procedure, shortened: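 Human CYP1A2 (20nM) demethylated Luciferin-ME at its Km (100uM) in 100mM KPO4. After 10 min compound preincubation, NADPH regeneration ran the reaction 60 min at room temperature. Luciferin was read by luminescence, normalized to 57 uM furafylline.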
# [2] = Stat Signaling Pathway (AID 446; active means well fitted curve in either direction with a large enough effect, not every such curve was filed as active;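 further: ME-180 cervical cancer cells given 40 pM IL-6 alongside compound; SIE-controlled beta-lactamase reporter measured as 460/530 nm FRET emission ratio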); conditions: ME-180 SIE beta-lactamase reporter, IL-6 stimulated, 5 h; at 17.2 µM (top of the series) unless noted
# Procedure, shortened: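 IL-6/STAT signaling read in ME-180 cells via an SIE beta-lactamase reporter. Stimulus was 40 pM IL-6 (its AC50) for 5 hrs, so both activation and inhibition register.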
# [3] = target: Glucocorticoid receptor (Homo sapiens) (UniProt P04150); assay: GR-GFP Redistribution (AID 450;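 active means compounds whose dose series gives a full or clear partial fitted curve of increased nuclear translocation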; further: potency means the concentration at half of the fitted maximal effect)
# Glucocorticoid receptor (Homo sapiens), sequence (P04150 whole entry, looked up, the tested form may be a part): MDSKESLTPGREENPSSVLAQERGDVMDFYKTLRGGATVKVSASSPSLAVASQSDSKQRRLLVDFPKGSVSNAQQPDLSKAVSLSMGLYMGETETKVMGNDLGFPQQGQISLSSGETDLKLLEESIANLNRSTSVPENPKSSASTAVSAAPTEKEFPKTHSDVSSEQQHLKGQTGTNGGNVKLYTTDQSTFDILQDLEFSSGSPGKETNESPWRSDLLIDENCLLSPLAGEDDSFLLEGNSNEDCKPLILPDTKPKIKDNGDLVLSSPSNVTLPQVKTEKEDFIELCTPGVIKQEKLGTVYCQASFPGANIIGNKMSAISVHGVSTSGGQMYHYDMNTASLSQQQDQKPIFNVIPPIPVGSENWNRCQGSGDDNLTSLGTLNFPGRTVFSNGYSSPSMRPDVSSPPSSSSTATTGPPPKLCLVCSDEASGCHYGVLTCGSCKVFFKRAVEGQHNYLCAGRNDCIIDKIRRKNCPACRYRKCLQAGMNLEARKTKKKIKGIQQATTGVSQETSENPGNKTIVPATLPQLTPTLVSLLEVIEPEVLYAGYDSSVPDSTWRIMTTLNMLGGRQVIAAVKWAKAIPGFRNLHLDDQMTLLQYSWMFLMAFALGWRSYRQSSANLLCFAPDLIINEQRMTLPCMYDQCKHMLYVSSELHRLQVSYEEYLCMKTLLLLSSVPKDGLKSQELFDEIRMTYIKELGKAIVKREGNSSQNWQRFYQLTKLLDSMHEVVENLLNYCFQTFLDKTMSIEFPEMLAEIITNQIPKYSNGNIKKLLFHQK
# [4] = target: Glucocorticoid receptor (Homo sapiens) (UniProt P04150); assay: GR-EFC Redistribution (AID 451; calls by dose curve; further: potency means the concentration at half of the fitted maximal effect); conditions: CHO-K1 GR-EFC translocation, beta-gal luminescence, 2 h
# Procedure, shortened: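 CHO-K1 cells expressing nuclear EA and GR-ED fragments of b-gal; compounds titrated up to 46 uM final, 2 h at 37 C. GR nuclear translocation read as complemented b-gal luminescence after 1 h RT detection.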
# [5] = target: Mitogen-activated protein kinase 10 (Mus musculus) (UniProt Q61831); assay: JNK3 AlphaScreen Assay (AID 530; active means well fitted curve in either direction with a large enough effect, not every such curve was filed as active;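 further: kinase came from lysate of stimulated human HepG2 cells; signal reports phosphorylation of biotinylated GST-cJun 1-79 at Ser73 with 10 µM ATP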)
# Procedure, shortened: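 qHTS format: compounds tested as titrations against IL-1beta/TNF-alpha-activated HepG2 lysate JNK3 with biotin-GST-cJun substrate and 10 uM ATP at room temperature. Loss of anti-phospho-cJun AlphaScreen signal indicates inhibition.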
# [6] = target: 3',5'-cyclic-AMP phosphodiesterase 4B (Homo sapiens) (UniProt Q07343); assay: qHTS Assay for Inhibitors of PDE-IV (AID 607; active means well fitted activation curve with a large enough effect in the main read-out, with a control signal flat, not every such curve was filed as active; further: potency means the concentration at half of the fitted maximal effect)
# 3',5'-cyclic-AMP phosphodiesterase 4B (Homo sapiens), sequence (Q07343 whole entry, looked up): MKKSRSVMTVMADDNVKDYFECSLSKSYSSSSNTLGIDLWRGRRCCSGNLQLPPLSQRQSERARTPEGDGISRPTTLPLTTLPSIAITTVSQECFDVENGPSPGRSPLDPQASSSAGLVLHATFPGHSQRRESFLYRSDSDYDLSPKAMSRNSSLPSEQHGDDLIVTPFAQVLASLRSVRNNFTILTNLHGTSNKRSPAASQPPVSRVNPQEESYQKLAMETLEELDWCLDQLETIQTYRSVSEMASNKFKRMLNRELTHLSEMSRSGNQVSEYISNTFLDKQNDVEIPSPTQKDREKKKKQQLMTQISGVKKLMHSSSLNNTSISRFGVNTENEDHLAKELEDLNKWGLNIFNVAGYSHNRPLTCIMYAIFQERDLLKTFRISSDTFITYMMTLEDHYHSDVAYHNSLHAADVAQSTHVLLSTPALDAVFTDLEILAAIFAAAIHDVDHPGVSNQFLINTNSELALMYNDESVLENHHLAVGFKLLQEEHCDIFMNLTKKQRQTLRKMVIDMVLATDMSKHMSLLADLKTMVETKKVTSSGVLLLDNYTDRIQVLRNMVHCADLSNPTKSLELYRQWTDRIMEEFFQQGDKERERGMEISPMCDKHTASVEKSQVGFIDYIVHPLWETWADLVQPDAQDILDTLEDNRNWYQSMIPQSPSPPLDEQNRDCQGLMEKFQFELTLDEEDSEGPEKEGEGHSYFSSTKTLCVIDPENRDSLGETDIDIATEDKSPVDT
# Procedure, shortened: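 Live HEK293 cells with a modified cyclic nucleotide-gated (CNG) channel report intracellular cAMP via membrane-potential dye fluorescence (ex 535/em 590 nm). Endogenous PDE-IV was targeted. Compounds were tested at up to 22.9 uM final; RO 20-1724 100 uM served as control.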
# [7] = target: Guanine nucleotide-binding protein G(i) subunit alpha-1 (Homo sapiens) (UniProt P63096); assay: qHTS Assay for Inhibitors of RGS12 GoLoco Motif Activity (Green Fluorophore) (AID 879);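 further: negative values mean loss of peptide binding seen as reduced polarization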
# Procedure, shortened: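 Fluorescence polarization assay: 50 nM Gαi1 with 10 nM FITC-labeled RGS12 GoLoco peptide in 10 mM Tris pH 7.5, 150 mM NaCl, 0.1 mM GDP, 0.05% NP40, 10 min at room temperature with compound.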
# [8] = target: Cytochrome P450 2C9 (Homo sapiens) (UniProt P11712); assay: qHTS Assay for Inhibitors and Substrates of Cytochrome P450 2C9 (AID 883); further: nearly all actives have a fitted effect of over 60% in size; further: potency means the concentration at half of the fitted maximal effect
# Cytochrome P450 2C9 (Homo sapiens), sequence (P11712 whole entry, looked up): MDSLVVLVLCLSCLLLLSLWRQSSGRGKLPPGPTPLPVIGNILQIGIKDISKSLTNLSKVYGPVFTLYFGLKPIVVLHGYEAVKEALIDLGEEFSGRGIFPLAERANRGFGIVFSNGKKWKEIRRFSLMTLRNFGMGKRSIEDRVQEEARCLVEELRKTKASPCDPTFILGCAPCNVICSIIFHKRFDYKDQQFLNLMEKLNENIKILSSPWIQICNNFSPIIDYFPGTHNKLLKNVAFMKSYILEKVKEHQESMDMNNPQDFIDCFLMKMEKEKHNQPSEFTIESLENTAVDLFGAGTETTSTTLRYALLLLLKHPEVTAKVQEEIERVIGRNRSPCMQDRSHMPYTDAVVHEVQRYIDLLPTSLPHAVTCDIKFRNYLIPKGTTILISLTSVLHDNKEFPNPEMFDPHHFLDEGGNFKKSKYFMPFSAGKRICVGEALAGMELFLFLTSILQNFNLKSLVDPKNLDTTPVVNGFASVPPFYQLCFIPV
# Procedure, shortened: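 10nM CYP2C9 + 100uM Luciferin-H (=KM), 25mM KPO4; cpd 10 min 37C; NADPH regen, 60 min 37C; stop/detect with P450 Glo-Buffer 20 min; luminescence. Norm. to 57uM sulphaphenazole as full inhibition.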
# [9] = target: Cytochrome P450 3A4 (Homo sapiens) (UniProt P08684); assay: qHTS Assay for Inhibitors and Substrates of Cytochrome P450 3A4 (AID 884); further: nearly all actives have a fitted effect of over 50% in size; further: potency means the concentration at half of the fitted maximal effect
# Cytochrome P450 3A4 (Homo sapiens), sequence (P08684 whole entry, looked up): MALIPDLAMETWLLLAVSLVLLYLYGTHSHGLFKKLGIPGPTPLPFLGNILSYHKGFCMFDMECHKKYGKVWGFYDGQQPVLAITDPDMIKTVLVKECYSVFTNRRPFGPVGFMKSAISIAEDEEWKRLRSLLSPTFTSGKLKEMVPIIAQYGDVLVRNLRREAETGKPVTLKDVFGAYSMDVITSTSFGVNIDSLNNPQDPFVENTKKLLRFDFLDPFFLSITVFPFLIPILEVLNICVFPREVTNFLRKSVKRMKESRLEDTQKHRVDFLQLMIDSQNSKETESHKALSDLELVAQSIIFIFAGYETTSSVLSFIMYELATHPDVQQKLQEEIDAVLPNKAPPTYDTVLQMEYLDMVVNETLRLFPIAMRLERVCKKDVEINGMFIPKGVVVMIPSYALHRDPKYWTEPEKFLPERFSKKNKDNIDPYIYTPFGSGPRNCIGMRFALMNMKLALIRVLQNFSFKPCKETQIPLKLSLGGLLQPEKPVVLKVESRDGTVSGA
# Procedure, shortened: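 20 nM human CYP3A4 with 25 uM Luciferin-PPXE (at KM) in 200 mM KPO4, preincubated 10 min with compound; NADPH regeneration started a 60 min RT reaction. Luciferin detected by luminescence, normalized to 57 uM ketoconazole as full inhibition.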
# [10] = target: Cytochrome P450 2D6 (Homo sapiens) (UniProt P10635); assay: qHTS Assay for Inhibitors and Substrates of Cytochrome P450 2D6 (AID 891);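 further: luciferin methyl ether substrate demethylated by CYP2D6 with NADPH regeneration; nearly all actives have a fitted effect of over 60% in size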
# Cytochrome P450 2D6 (Homo sapiens), sequence (P10635 whole entry, looked up): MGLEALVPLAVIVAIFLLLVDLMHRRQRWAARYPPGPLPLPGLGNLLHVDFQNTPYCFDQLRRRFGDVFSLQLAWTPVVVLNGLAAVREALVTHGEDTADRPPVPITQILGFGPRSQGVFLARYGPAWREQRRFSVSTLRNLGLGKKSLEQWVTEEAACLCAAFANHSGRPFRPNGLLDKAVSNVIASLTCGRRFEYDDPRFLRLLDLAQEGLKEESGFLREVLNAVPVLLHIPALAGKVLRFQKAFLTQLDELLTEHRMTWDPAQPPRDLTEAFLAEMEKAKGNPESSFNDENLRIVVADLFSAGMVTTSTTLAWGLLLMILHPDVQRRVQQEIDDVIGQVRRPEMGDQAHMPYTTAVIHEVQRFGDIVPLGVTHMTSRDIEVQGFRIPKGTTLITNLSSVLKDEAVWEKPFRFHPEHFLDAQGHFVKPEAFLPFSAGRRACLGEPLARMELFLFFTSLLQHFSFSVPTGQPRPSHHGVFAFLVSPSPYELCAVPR
# Procedure, shortened: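 Human CYP2D6 (5 nM) with 30 uM Luciferin-ME EGE (at Km) in 100 mM KPO4, compound preincubated 10 min, then NADPH regeneration system for 60 min at room temperature. Luciferin read by luminescence; normalized to 1.43 uM quinidine.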
# [11] = target: Cytochrome P450 2C19 (Homo sapiens) (UniProt P33261); assay: qHTS Assay for Inhibitors and Substrates of Cytochrome P450 2C19 (AID 899); further: nearly all actives have a fitted effect of over 60% in size; further: potency means the concentration at half of the fitted maximal effect
# Procedure, shortened: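 Luminescent read-out of luciferin formed from Luciferin-H EGE (10uM, equal to KM). Enzyme 5nM in 50mM KPO4; compound added, 10 min at 37C, then NADPH regenerating system for 60 min at 37C. Full inhibition defined by 57uM ketoconazole.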
# [12] = target: Pyruvate kinase (Leishmania mexicana) (UniProt Q27686); assay: qHTS Validation Assay for Inhibitors of Leishmania Mexicana Pyruvate Kinase (AID 945); further: potency means the concentration at half of the fitted maximal effect
# Pyruvate kinase (Leishmania mexicana), sequence (Q27686 2-499 E452W): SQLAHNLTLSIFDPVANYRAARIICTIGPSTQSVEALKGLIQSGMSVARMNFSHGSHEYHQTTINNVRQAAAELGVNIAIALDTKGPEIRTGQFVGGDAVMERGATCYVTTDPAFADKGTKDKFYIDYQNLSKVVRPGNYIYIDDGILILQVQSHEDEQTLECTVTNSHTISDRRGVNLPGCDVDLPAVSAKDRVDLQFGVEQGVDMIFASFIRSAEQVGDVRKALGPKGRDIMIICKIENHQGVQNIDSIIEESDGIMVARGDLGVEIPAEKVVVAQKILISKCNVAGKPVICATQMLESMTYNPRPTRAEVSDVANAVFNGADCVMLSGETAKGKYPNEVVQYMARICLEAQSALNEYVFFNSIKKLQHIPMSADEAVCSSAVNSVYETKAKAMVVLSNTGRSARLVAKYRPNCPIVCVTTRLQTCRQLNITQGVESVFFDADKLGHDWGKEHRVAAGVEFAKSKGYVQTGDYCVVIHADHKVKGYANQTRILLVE
# Procedure, shortened: (§1)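 Luminescent ATP detection (PKLight) after a 1 h room-temperature reaction of 0.2 nM LmPYK E451W mutant with 0.5 mM PEP and 0.1 mM ADP at pH 7.2. Activity is normalized to DMSO-only control wells.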
# [13] = target: Pyruvate kinase PKM (Homo sapiens) (UniProt P14618); assay: qHTS Assay for Inhibitors of Human Muscle Pyruvate Kinase (AID 958)
# Pyruvate kinase PKM (Homo sapiens), sequence (P14618 whole entry, looked up): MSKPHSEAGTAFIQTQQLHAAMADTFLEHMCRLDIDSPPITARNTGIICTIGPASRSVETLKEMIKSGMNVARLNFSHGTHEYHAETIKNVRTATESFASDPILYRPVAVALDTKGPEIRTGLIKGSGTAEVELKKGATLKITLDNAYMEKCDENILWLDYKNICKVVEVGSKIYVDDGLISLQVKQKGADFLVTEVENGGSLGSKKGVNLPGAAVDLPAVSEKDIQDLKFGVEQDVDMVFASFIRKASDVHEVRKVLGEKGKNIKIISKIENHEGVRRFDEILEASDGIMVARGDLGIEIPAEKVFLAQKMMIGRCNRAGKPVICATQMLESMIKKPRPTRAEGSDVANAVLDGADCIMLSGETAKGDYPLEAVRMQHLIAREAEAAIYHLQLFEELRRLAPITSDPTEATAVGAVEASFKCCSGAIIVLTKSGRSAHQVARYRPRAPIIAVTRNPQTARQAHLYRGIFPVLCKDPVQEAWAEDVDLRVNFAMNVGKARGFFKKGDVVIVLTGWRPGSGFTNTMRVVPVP
# Procedure, shortened: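 PKM2, human, >95% pure, 0.1 nM; PEP 0.5 mM (Km), ADP 0.1 mM; 50 mM imidazole pH 7.2, 50 mM KCl, 0.01% Tween 20, 0.05% BSA; 1 h RT; luciferase luminescence readout.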
# [14] = target: Pyruvate kinase (Leishmania mexicana) (UniProt Q27686); assay: qHTS Validation Assay for Activators of Leishmania Mexicana Pyruvate Kinase (AID 959)
# Procedure, shortened: as §1
# [15] = target: Alpha-galactosidase A (Homo sapiens) (UniProt P06280); assay: Counterscreen for Glucocerebrosidase Inhibitors: qHTS Assay for Human alpha-Galactosidase at pH 4.5 (AID 992)
# Alpha-galactosidase A (Homo sapiens), sequence (P06280 whole entry, looked up): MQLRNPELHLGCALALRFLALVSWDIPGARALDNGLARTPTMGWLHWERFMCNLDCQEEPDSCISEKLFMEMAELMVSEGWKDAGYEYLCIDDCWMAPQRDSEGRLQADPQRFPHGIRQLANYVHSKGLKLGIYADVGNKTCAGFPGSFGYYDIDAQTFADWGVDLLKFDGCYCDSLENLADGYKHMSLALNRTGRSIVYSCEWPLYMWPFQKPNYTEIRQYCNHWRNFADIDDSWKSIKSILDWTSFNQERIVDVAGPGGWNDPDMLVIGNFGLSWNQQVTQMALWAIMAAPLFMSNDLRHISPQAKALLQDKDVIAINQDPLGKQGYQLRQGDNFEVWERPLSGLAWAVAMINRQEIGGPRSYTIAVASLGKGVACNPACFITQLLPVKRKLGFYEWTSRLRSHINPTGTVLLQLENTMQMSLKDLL
# Procedure, shortened: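 Read-out is 4-methylumbelliferone fluorescence (365 nm excitation, 440 nm emission) after a pH 10 NaOH/glycine stop. Reactions held 2 nM enzyme and 80 uM substrate at pH 4.5 for 20 min at room temperature.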
# [16] = NFAT Signaling Pathway (AID 444; active means well fitted curve in either direction with a large enough effect, not every such curve was filed as active;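 further: carbachol stimulus at about its EC50 of 1 µM final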); conditions: Jurkat NFAT-bla M1, carbachol, beta-lactamase ratio, 5 h; at 17.2 µM (top of the series) unless noted
# Procedure, shortened: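 Jurkat cells with NFAT-driven β-lactamase reporter and co-expressed M1 receptor, stimulated with carbachol (final 1 uM, ~EC50), compound titration, 5 h at 37 °C. CCF4 loaded 1 h at RT; 460/530 nm ratio gave %activity and AC50.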
# [17] = target: Cytochrome P450 3A4 (Homo sapiens) (UniProt P08684); assay: qHTS Assay for Activators of Cytochrome P450 3A4 (AID 885); further: nearly all actives have a fitted effect of over 65% in size
# Procedure, shortened: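 Quantitative HTS format: compounds preincubated with 20nM human CYP3A4 and Luciferin-PPXE substrate at KM, reaction started by NADPH regeneration, stopped after 60 min, luciferase luminescence read 20 min later.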
# [18] = target: Pyruvate kinase PKM (Homo sapiens) (UniProt P14618); assay: qHTS Assay for Activators of Human Muscle Pyruvate Kinase (AID 954; active means well fitted curve in the direction sought with a large enough effect, not every such curve was filed as active)
# Procedure, shortened: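 Enzyme was run at intermediate activity so both inhibitors and activators could be detected. ATP formed from ADP and PEP by 0.1 nM human PKM2 during a 1 h room-temperature incubation was quantified by coupled luciferase luminescence.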
# [19] = qHTS Assay for Identification of Small Molecule Agonists for Thrombopoietin (TPO) Signaling Pathway (AID 917); further: potency means the concentration at half of the fitted maximal effect
# Procedure, shortened: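 Reporter: GpIIb promoter–luciferase in murine Ba/F3 expressing human TPO receptor. Pre-starved of IL-3 overnight; compounds with 26 pM TPO, 24 hrs, 37 C/5% CO2; luminescence read.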
# [20] = qHTS Assay for Identification of Small Molecule Agonists for NFkB Signaling Pathway (AID 928; calls by dose curve); conditions: NFkB beta-lactamase reporter cells, blue/green ratio
# Procedure, shortened: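 ME-180 NFkB-bla cells carry a beta-lactamase reporter under an NFkB response element. Compound plus 10 pM TNF alpha (final) was applied for 5 hrs at 37 C. After 2 hrs with LiveBLAzer substrate, 460/530 nm emission was read at 405 nm excitation.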
# [21] = target: DNA dC->dU-editing enzyme APOBEC-3G (Homo sapiens) (UniProt Q9HC16); assay: qHTS for inhibitors of Vif-A3G interactions: Validation (AID 588379)
# Procedure, shortened: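 HeLa cells stably expressing Vif and A3G-eYFP, 700 cells/well, incubated overnight at 37 deg C, then exposed to compound overnight at 37 deg C. Inhibition of Vif-mediated degradation read as increased yellow fluorescence (Ex 488/Em 500-530) by laser-scanning cytometry.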
structure (smiles),measurement,setting,value
Nc1ncnc2c1ncn2[C@@H]1O[C@@H](COP(=O)(O)OP(=O)(O)OP(=O)(O)OP(=O)(O)OC[C@@H]2O[C@@H](n3cnc4c(N)ncnc43)[C@@H](O)[C@H]2O)[C@H](O)[C@@H]1O,Potency,[1],inactive
same,"activity, negative = inhibition",[2],32% [at 38 µM]
same,Potency,[3],> 46 µM
same,Potency,[4],> 46 µM
same,Potency,[5],inactive
same,Potency,[6],inactive
same,outcome,[7],inactive
same,Potency,[8],inactive
same,Potency,[9],inactive
same,Potency,[10],inactive
same,Potency,[11],inactive
same,Potency,[12],inactive
same,Potency,[13],inactive
same,Potency,[14],12.6 µM (active)
same,outcome,[15],inactive
O=C(/C=C\c1ccc(O)c(O)c1)OCCc1ccccc1,Potency,[1],1 µM (active)
same,"activity change, negative = inhibition",[16],-12.2% [at 38 µM]
same,"activity, negative = inhibition",[2],-10.7% [at 38 µM]
same,Potency,[3],> 46 µM
same,Potency,[4],> 46 µM
same,Potency,[6],inactive
same,Potency,[17],inactive
same,outcome,[18],inactive
same,Potency,[14],inactive
same,outcome,[15],inactive
COc1ccc(NC(=O)/C=C\c2ccc(Cl)cc2)cc1,Potency,[1],5.01 µM (active)
same,"activity change, negative = inhibition",[16],-10.1% [at 38 µM]
same,Potency,[3],> 46 µM
same,Potency,[4],> 46 µM
same,Potency,[6],inactive
same,Potency,[8],inactive
same,Potency,[9],25.1 µM (active)
same,Potency,[11],3.98 µM (active)
same,Potency,[19],0.316 µM (active)
same,Potency,[20],1.41 µM (active)
same,Potency,[12],10 µM (active)
same,outcome,[18],inactive
same,Potency,[13],15.8 µM (active)
same,Potency,[14],inactive
same,outcome,[15],inactive
CC(=O)O[C@H]1CC[C@@]2(C)[C@@H](CC[C@@]3(C)[C@H]2C(=O)C=C2[C@H]4C[C@](C)(C(=O)OCCN5CCCCC5)CC[C@]4(C)CC[C@@]23C)C1(C)C,Potency,[1],inactive
same,Potency,[3],> 46 µM
same,Potency,[4],> 46 µM
same,Potency,[5],inactive
same,Potency,[6],inactive
same,Potency,[8],inactive
same,Potency,[10],inactive
same,Potency,[11],inactive
C=C1CC[C@@H]2[C@](C)(CC[C@@H](O)[C@]2(C)CO)[C@@H]1C/C=C1/C(=O)OC[C@H]1O,Potency,[1],inactive
same,Potency,[3],> 46 µM
same,Potency,[4],> 46 µM
same,Potency,[5],inactive
same,Potency,[6],inactive
same,Potency,[8],inactive
same,Potency,[10],inactive
same,Potency,[11],inactive
C=C1C(=O)O[C@H]2C[C@@]3(C)CCCC(=C)[C@@H]3C[C@H]12,Potency,[1],20 µM (active)
same,Potency,[3],> 46 µM
same,Potency,[4],> 46 µM
same,Potency,[5],inactive
same,Potency,[6],7.55 µM (active)
CC(=O)Oc1ccc(/C=C\C(=O)C[C@@H]2O[C@@H](Oc3cc(OC(C)=O)c4c(c3)O[C@@H](c3ccc(OC(C)=O)cc3)CC4=O)[C@H](OC(C)=O)[C@H](OC(C)=O)[C@@H]2OC(C)=O)cc1,Potency,[1],inactive
same,Potency,[3],> 46 µM
same,Potency,[4],> 46 µM
same,Potency,[5],inactive
same,Potency,[6],inactive
same,Potency,[8],inactive
same,Potency,[10],inactive
COc1ccc2c(=O)cc(-c3ccccc3)oc2c1O,Potency,[1],0.0158 µM (active)
same,Potency,[3],> 46 µM
same,Potency,[4],> 46 µM
same,Potency,[5],inactive
same,Potency,[6],inactive
same,Potency,[8],15.8 µM (active)
same,Potency,[10],inactive
same,Potency,[11],5.01 µM (active)
same,outcome,[21],inactive

# From PubChem BioAssay (NCATS)
